Drawing on PubChem BioAssay (NCATS), this text covers outcome for 40 molecules.

Results filed as inconclusive are left out. Calls of active or inactive are those of the source. Calls come from the whole dose curve; as a rule, active = well fitted curve in either direction with a large enough effect (not every such curve was filed as active); inconclusive = small, poorly fitted or top-dose-only effect, or another doubt; inactive = flat fitted curve, though single readings scatter.

The target in this experiment is Mitogen-activated protein kinase 10 (Mus musculus) (UniProt Q61831). As to the kind of experiment: JNK3 AlphaScreen Assay (AID 530).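 Note: kinase came from lysate of stimulated human HepG2 cells.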 As to conditions: JNK3 lysate, c-Jun phosphorylation; series mostly up to 57.1 µM. From the text:
NIH Chemical Genomics Center [NCGC]
NIH Molecular Libraries Screening Centers Network [MLSCN]
The c-jun N-terminal kinase (JNK) family are serine/threonine protein kinases that phosphorylate c-jun, a component of the transcription factor […] (AP-1). JNK kinases are members of the mitogen-activated protein kinase family including the extracellular regulated kinases and p38 kinases. Three JNK genes (JNK 1, 2, and 3) have been identified in humans so far. JNK1 and JNK2 have a broad distribution and JNK3 is primarily found in neuronal tissues and cardiac myocytes.
JNK3 has been under consideration as a target for the treatment of neurodegenerative disorders. […] JNK pathway is also involved in pathological process in a mouse model of Parkinson's disease (Xia et al., 2001).
Given these potential tissue distributions and links to neuroprotection, JNK3 inhibitors should provide useful investigational tools to study the role of this kinase in several diseases including, arthritis, stroke, myocardial infarction, ischemic injury and Parkinson's disease.
A homogeneous AlphaScreen is developed to measure the activity of JNK3. AlphaScreen is a two bead-based proximity-dependent chemical energy transfer luminescent assay platform. The phosphorylation of a biotinylated c-jun substrate by JNK3 can be detected with an antibody raised against phosphorylated c-jun. This process brings streptavidin donor beads and Protein-A acceptor beads to within a proximity range of <200 nm, and subsequently lead a chemical luminescent reaction upon exciting donor beads with 680 nm laser excitation light. Inhibition of JNK3 activity by small molecules and subsequent decrease in the antibody binding to biotinylated c-jun could attenuate or abolish this chemical luminescent reaction.
Yang DD, Kuan CY, Whitmarsh AJ, Rincon M, Zheng TS, Davis RJ, Rakic P and Flavell RA (1997) Absence of excitotoxicity-induced apoptosis in the hippocampus of mice lacking the Jnk3 gene. Nature 389:865-870. [PMID: 9349820]
Herdegen T, Claret FX, Kallunki T, Martin-Villalba A, Winter C, Hunter T, and Karin M (1998) Lasting N-terminal phosphorylation of c-Jun and activation of c-Jun N-terminal kinases after neuronal injury. J.Neurosci. 18:5124-5135. [PMID: 9651196]
Xia XG, Harding T, Weller M, Bieneman A, Uney JB and Schulz JB (2001) Gene transfer of the JNK interacting protein-1 protects dopaminergic neurons in the MPTP model of Parkinson's disease. Proc.Natl.Acad.Sci.U.S.A. 98:10433-10438.
NCGC Assay Protocol Summary:
GST-cJun (1-79) (Stratagene, La Jolla CA, #205145) was biotnylated by PerkinElmer (PerkinElmer-BioSignalInc. Montreal, Canada) and was detectable by the streptavidin Donor beads. Anti-(phospho)cJun (Ser73) antibody was from UpState (Charlottesvilles, VA, #06-659). JNK3-containing lysates were generated from HepG2 cells and pre-activated by interleukin1-beta and tumor necrosis factor alpha. All reagents were stored at -20 C before using. Phosphorylated biotinylated-GST-cJun was recognized by Anti-(phospho)cJun (Ser73) antibody and this process brings acceptor and donor beads together. Therefore JNK3 phosphorylation of cJun can be measured by Alpha reading by EnVision (PerkinElmer, Boston, MA).
The composition of kinase buffer was (in mM) 20 tris- HCl (pH 7.6) 10 MgCl2, 1 DTT, and 0.1 Na3VO4 and 0.01% Tween-20. Beads were diluted in detection buffer containing (in mM) 20 tris-HCl (pH 7.7), 20 NaCl and 80 EDTA and 0.3% BSA. The assay was performed at room temperature. All compounds were screened as titrations from 0.6 nM to 46 uM final concentration. The assay was performed in 1536-well format (white solid bottom and untreated) as follows:
Sequence,Parameter,Value,Description
1,Reagent,3 uL,Biotin-GST-cJun, Anti-(phospho)cJun and pre-activated JNK3-containing lysates
2,Compound,23 nL,Final concentration was 0.6nM to 46uM
3,Time,15 minutes,Room Temperature
4,Reagent,1 uL,ATP final concentration 10uM
6,Reagent,0.5 uL,2ng/well bead mixture
[…]
For `CCc1c2c(nc3ccc(OC)cc13)OC(C)C2` (stereo not given), the outcome was inactive.
In the case of `CC(C)(C)NC(=O)C(c1ccc(I)cc1)N(CCN1CCOCC1)C(=O)CCCNC(=O)c1ccccc1` (stereo not given) it was “inactive”.
For the molecule `COC(=O)c1ccc(C(NC(=O)OCc2ccccc2)/C(C)=C/[C@@H](C)C(=O)N[C@@H](CO)Cc2ccccc2)cc1` (stereo not given in full), the molecule was called inactive.
The same measure for `COC(=O)[C@@]1(Cc2ccc(OC)cc2)[C@H]2c3cc(C(=O)N4CCCC4)n(CCF)c3C[C@H]2CN1C(=O)c1ccccc1`: “inactive”; for `O=C(NCc1cccc2ccccc12)[C@H]1C[C@@H]1[C@H](NP(=O)(c1ccccc1)c1ccccc1)c1ccccc1`: “inactive”.
In the case of `COC(=O)c1ccc(C(NC(=O)OCc2ccccc2)/C(I)=C/[C@@H](C)C(=O)NCc2ccc(C)o2)cc1` (stereo not given in full) it was “inactive”; in that of `COC(=O)c1ccc(C(NC(=O)OCc2ccccc2)/C(F)=C/[C@@H](C)C(=O)NCc2ccc(OC)c(OC)c2)cc1` (stereo not given in full), “inactive”; in that of `COC(=O)N1CC=CC1(C)C(=O)NCc1ccc(C)o1` (stereo not given), “inactive”.
As to `CN(C)C(=O)[C@]1(C)C[C@H]1[C@H](NC(=O)CNC(=O)[C@@H]1CCCN1C(=O)[C@]1(C)C[C@H]1[C@H](NC(=O)OCc1ccccc1)c1ccccc1)c1ccccc1`, the result was inactive.
On to `COCCNC(=O)[C@@]1(C)C=C[C@@H](Cc2ccccc2)N1C(=O)c1ccccc1`, for which the molecule was called inactive.
The same measure for `COC(=O)[C@@H]1C[C@H]1[C@@H](NS(=O)(=O)c1ccc2ccccc2c1)c1ccccc1`: “inactive”; for `CC(Cc1ccccc1)C(=O)N(C)Cc1ccccc1` (stereo not given): “inactive”.
In the case of `COC(=O)N1[C@H](C)C=C[C@]1(Cc1ccccc1)C(=O)NCc1ccccn1` it was “inactive”; in that of `COC(=O)c1ccc(C(NC(=O)OCc2ccccc2)/C(I)=C/[C@@H](C)C(=O)NCc2ccncc2)cc1` (stereo not given in full), “inactive”; in that of `CN1[C@H](Cc2ccccc2)C=C[C@]1(C)C(=O)NCC1CC1`, “inactive”.
In the case of `COC(=O)[C@@]1(Cc2ccc(F)cc2)[C@H]2c3cc(C(=O)N(C)C)n(Cc4ccc(O)c(OC)c4)c3C[C@H]2CN1C(=O)c1ccccc1` it was “inactive”; in that of `COC(=O)c1ccc(C(/C=C/[C@@H](C)C(=O)NCCN2CCCC2)NC(=O)OCc2ccccc2)cc1` (stereo not given in full), “inactive”.
In the case of `CNC(=O)C1(C)C=CC2(CCCCC2)N1C(=O)OC` (stereo not given), the molecule was called inactive.
In the case of `CNC(=O)[C@@]1(C)C=C[C@@H](Cc2ccccc2)N1C(=O)OC` it was “inactive”; in that of `CC(Cc1ccccc1)C(=O)N1CCN(C)CC1` (stereo not given), “inactive”; in that of `COC(=O)c1ccc(C(NC(=O)OCc2ccccc2)/C(=C/[C@@H](C)C(=O)N(C)Cc2cccnc2)c2cccnc2)cc1` (stereo not given in full), “inactive”.
Regarding `COC(=O)[C@H](Cc1ccccc1)NC(=O)[C@@]1(C)C[C@@H]1[C@@H](NC(=O)OCc1ccccc1)c1ccccc1`, the molecule was called inactive.
The same measure for `COC(=O)[C@@]1(Cc2ccc(F)cc2)[C@H]2c3cc(C(=O)N(C)C)n(Cc4ccsc4Br)c3C[C@H]2CN1C(=O)c1ccccc1`: “inactive”; for `Cc1cc(C(=O)N[C@@H](c2ccccc2)[C@]2(C)C[C@H]2[C@@H](C)C(=O)Nc2ccc3ccccc3c2)no1`: “inactive”.
With `COC(=O)[C@@]1(Cc2ccc(F)cc2)[C@H]2c3cc(C(=O)N(C)C)n(CCSCCO)c3C[C@H]2CN1C(=O)c1ccccc1`, the molecule was called inactive.
In the case of `COC(=O)[C@@]1(Cc2ccc(OC)cc2)[C@H]2c3cc(C(=O)N(C)C)n(Cc4cccc5ccccc45)c3C[C@H]2CN1C(=O)c1ccccc1` it was “inactive”.
The same measure for `COC(=O)[C@@]1(Cc2ccc(OC)cc2)[C@H]2c3cc(C(=O)N4CCCC4)n(Cc4ccccn4)c3C[C@H]2CN1C(=O)c1ccccc1`: “inactive”.
In the case of `COC(=O)C1(C)C=CC2(CCCCC2)N1C(=O)c1ccccc1` (stereo not given) it was “inactive”; in that of `C[C@@H](C(=O)N[C@@H](CO)Cc1ccccc1)[C@@H]1C[C@@]1(C)[C@@H](NC(=O)OCc1ccccc1)c1ccccc1`, “inactive”.
In the case of `Cc1ccc(CNC(=O)[C@H](C)[C@H]2C[C@]2(C)[C@H](NC(=O)OCc2ccccc2)c2ccccc2)o1`, the molecule was classed as inactive.
The same measure for `CNC(=O)[C@]1(C)C[C@H]1[C@H](NC(=O)[C@]1(C)C[C@H]1[C@H](NC(=O)[C@]1(C)C[C@H]1[C@H](NC(=O)[C@]1(C)C[C@H]1[C@H](NC(=O)OCc1ccccc1)c1ccccc1)c1ccccc1)c1ccccc1)c1ccccc1`: “inactive”; for `COC(=O)[C@@]1(Cc2ccc(OC)cc2)[C@H]2c3cc(C(=O)N4CCCC4)n(CCN4CCOCC4)c3C[C@H]2CN1C(=O)c1ccccc1`: “inactive”; for `CCCC/C=C/C(NC(=O)c1ccc(C(=O)OC)cc1)c1ccccc1` (stereo not given): “inactive”.
The same measure for `CCCC[C@@H]1C[C@H]1C(NC(=O)c1ccco1)c1ccccc1C(F)(F)F` (stereo not given in full): “inactive”; for `CCCCCCN(C(=O)CCCCCN1C(=O)NC(c2ccc(-c3ccccc3)cc2)C(C(=O)OCc2ccccc2)=C1C)C(C)C(=O)NCCCC` (stereo not given): “inactive”; for `COC(=O)[C@@]1(Cc2ccc(OC)cc2)[C@H]2c3cc(C(=O)N4CCCC4)n(CCN4CNCC4=O)c3C[C@H]2CN1C(=O)c1ccccc1`: “inactive”.
As to `COC(=O)c1ccc(C(/C=C/[C@@H](C)C(=O)NCc2cc(C)n(C)n2)NC(=O)OCc2ccccc2)cc1` (stereo not given in full), the outcome was inactive.
In the case of `COC(=O)c1ccc(C(NC(=O)OCc2ccccc2)/C(I)=C/[C@@H](C)C(=O)Nc2ccccc2)cc1` (stereo not given in full) it was “inactive”; in that of `CCCCCCN(C(=O)CCCCCN1C(=O)NC(c2ccc(C(C)(C)C)cc2)C(C(=O)OCc2ccccc2)=C1C)C(C(=O)NCCCC)c1ccc(OCC(=O)OC)c(C(=O)OC)c1` (stereo not given), “inactive”.
The same measure for `COC(=O)[C@@]1(Cc2ccc(OC)cc2)[C@H]2c3cc(C(=O)N4CCCC4)n(CCc4ccc(O)c(O)c4)c3C[C@H]2CN1C(=O)c1ccccc1`: “inactive”.
